According to PubChem BioAssay (NCATS):
Records with an inconclusive call do not appear. Active and inactive are the calls of the source. The call rests on the fitted dose curve; in most records, active means well fitted curve in the direction sought with a large enough effect; inconclusive means small, poorly fitted or top-dose-only effect, or another doubt; inactive means no such curve, though single readings can be large; an effect the other way counts as inactive or inconclusive.

Columns and labels:
[1] = Quantitative High-Throughput drug screen in 47 multiple myeloma cell lines against the NCATS MIPE library collection: KMS12PE_JCRB cell viability assay (AID 1918972); further: nearly all actives have a fitted effect of over 30% in size
Summary of the method: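 CellTiter-Glo luminescence (ATP) after 48 h compound exposure, 37C/5% CO2; 500 cells/well; MIPE 4.0 approved/investigational drugs pinned in; DMSO = 100%, media only = 0% viability.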

[2] = Quantitative High-Throughput drug screen in 47 multiple myeloma cell lines against the NCATS MIPE library collection: KMS20_JCRB cell viability assay (AID 1918973); further: nearly all actives have a fitted effect of over 45% in size
Summary of the method: (§1)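 We plated 500 myeloma cells per well, pinned in MIPE 4.0 compounds, and incubated for 48 hours at 37C. ATP was then quantified with CellTiter-Glo, with DMSO and media-only wells defining 100% and 0%.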

[3] = Quantitative High-Throughput drug screen in 47 multiple myeloma cell lines against the NCATS MIPE library collection: MMM1_PLB cell viability assay (AID 1918976); further: nearly all actives have a fitted effect of over 35% in size
Summary of the method: (§2)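 500 cells/well; MIPE 4.0 drugs pin-transferred; 48 h, 37C, 5% CO2. CellTiter-Glo, 5 min RT, luminescence. Controls: DMSO 100%, media 0%.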

[4] = Quantitative High-Throughput drug screen in 47 multiple myeloma cell lines against the NCATS MIPE library collection: NCIH929_DSMZ cell viability assay (AID 1918978); further: nearly all actives have a fitted effect of over 35% in size
Summary of the method: as §2

[5] = Quantitative High-Throughput drug screen in 47 multiple myeloma cell lines against the NCATS MIPE library collection: MM1R_ATCC cell viability assay (AID 1918981); further: nearly all actives have a fitted effect of over 35% in size
Summary of the method: as §2

[6] = Quantitative High-Throughput drug screen in 47 multiple myeloma cell lines against the NCATS MIPE library collection: KMS28PE_JCRB cell viability assay (AID 1918983); further: nearly all actives have a fitted effect of over 35% in size
Summary of the method: as §2

[7] = Quantitative High-Throughput drug screen in 47 multiple myeloma cell lines against the NCATS MIPE library collection: KMS34_JCRB cell viability assay (AID 1918985); further: nearly all actives have a fitted effect of over 40% in size
Summary of the method: as §2

[8] = Quantitative High-Throughput drug screen in 47 multiple myeloma cell lines against the NCATS MIPE library collection: OPM1_PLB cell viability assay (AID 1918989); further: nearly all actives have a fitted effect of over 40% in size
Summary of the method: as §2

[9] = Quantitative High-Throughput drug screen in 47 multiple myeloma cell lines against the NCATS MIPE library collection: KMS26_JCRB cell viability assay (AID 1918975); further: nearly all actives have a fitted effect of over 45% in size
Summary of the method: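 Luminescent ATP measurement with CellTiter-Glo gives viability, scaled between DMSO-only wells (100%) and media-only wells (0%). Cells, 500 per well, faced library compounds for 48 hours at 37C.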

[10] = Quantitative High-Throughput drug screen in 47 multiple myeloma cell lines against the NCATS MIPE library collection: OCIMY1_PLB cell viability assay (AID 1918979); further: nearly all actives have a fitted effect of over 35% in size
Summary of the method: as §2

[11] = Quantitative High-Throughput drug screen in 47 multiple myeloma cell lines against the NCATS MIPE library collection: MM1S_ATCC cell viability assay (AID 1918980); further: nearly all actives have a fitted effect of over 45% in size
Summary of the method: as §2

[12] = Quantitative High-Throughput drug screen in 47 multiple myeloma cell lines against the NCATS MIPE library collection: LP1_DSMZ cell viability assay (AID 1918982); further: nearly all actives have a fitted effect of over 35% in size
Summary of the method: as §2

[13] = Quantitative High-Throughput drug screen in 47 multiple myeloma cell lines against the NCATS MIPE library collection: OCIMY7_PLB cell viability assay (AID 1918987); settings: OCI-MY7 myeloma viability, CellTiter-Glo ATP, 48 h; viability (% of DMSO): at 45.8 µM (top of the series); further: nearly all actives have a fitted effect of over 65% in size
Summary of the method: as §2

[14] = Quantitative High-Throughput drug screen in 47 multiple myeloma cell lines against the NCATS MIPE library collection: KMS21BM_JCRB cell viability assay (AID 1918974); settings: ATP luminescence, 48 h; viability: at 45.8 µM (top of the series)
Summary of the method: as §1

[15] = Quantitative High-Throughput drug screen in 47 multiple myeloma cell lines against the NCATS MIPE library collection: L363_DSMZ cell viability assay (AID 1918984); settings: L363 myeloma viability, CellTiter-Glo ATP luminescence, 48 h; viability (% of control): at 45.8 µM (top of the series); further: nearly all actives have a fitted effect of over 40% in size
Summary of the method: as §2

[16] = Quantitative High-Throughput drug screen in 47 multiple myeloma cell lines against the NCATS MIPE library collection: U266_ATCC cell viability assay (AID 1919864); further: nearly all actives have a fitted effect of over 35% in size
Summary of the method: as §2

[17] = Quantitative High-Throughput drug screen in 47 multiple myeloma cell lines against the NCATS MIPE library collection: OCIMY5_PLB cell viability assay (AID 1918988); further: nearly all actives have a fitted effect of over 65% in size
Summary of the method: as §2

[18] = Quantitative High-Throughput drug screen in 47 multiple myeloma cell lines against the NCATS MIPE library collection: SKMM1_PLB cell viability assay (AID 1919863); settings: SKMM1 myeloma viability, CellTiter-Glo ATP, 48 h; viability: hits give low values; further: nearly all actives have a fitted effect of over 35% in size
Summary of the method: as §2

[19] = Quantitative High-Throughput drug screen in 47 multiple myeloma cell lines against the NCATS MIPE library collection: MOLP8_DSMZ cell viability assay (AID 1918977); further: nearly all actives have a fitted effect of over 45% in size
Summary of the method: as §2
Potency means the concentration at half of the fitted maximal effect.

CC1CCN(c2cc(N3CCN(C)CC3)ccc2NC(=O)c2cc(C#N)c[nH]2)CC1
inactive: Potency [1] | Potency [2] | Potency [4] | Potency [8]
active: Potency [3] 23.5 µM | Potency [5] 20.9 µM | Potency [6] 23.5 µM | Potency [7] 20.9 µM

CC(=O)OCC(=O)[C@@]12OC(C)(C)O[C@H]1C[C@H]1[C@@H]3C[C@H](F)C4=CC(=O)C=C[C@]4(C)[C@@]3(F)[C@@H](O)C[C@@]12C
inactive: Potency [1] | Potency [2] | Potency [9] | Potency [4] | Potency [10] | Potency [5] | Potency [6] | Potency [7] | Potency [13] | Potency [8]
active: Potency [11] 0.0372 µM | Potency [12] 0.0264 µM

CCN1C[C@H](C)n2c(c(O)c3c(=O)n(Cc4ccc(F)c(Cl)c4)nc(C(=O)NC)c32)C1=O
active: Potency [3] 2.64 µM | Potency [5] 3.32 µM
inactive: Potency [1] | Potency [14] | Potency [9] | Potency [4] | Potency [10] | Potency [11] | Potency [15] | Potency [7] | Potency [8] | Potency [16]

C=CCc1cccc(C=NNC(=O)CN2CCN(Cc3ccccc3)CC2)c1O
active: Potency [1] 4.18 µM | Potency [2] 20.9 µM | Potency [3] 16.6 µM | Potency [4] 26.4 µM | Potency [10] 8.33 µM | Potency [11] 9.35 µM | Potency [5] 10.5 µM | Potency [6] 20.9 µM | Potency [7] 4.69 µM | Potency [13] 14.8 µM | Potency [17] 7.43 µM | Potency [8] 20.9 µM | Potency [16] 8.33 µM

Cc1cn([C@@H]2C[C@@H](O)[C@H](CO)O2)c(=O)[nH]c1=O
inactive: Potency [1] | Potency [9] | Potency [4] | Potency [10] | Potency [11] | Potency [5] | Potency [15] | Potency [17] | Potency [8] | viability [18] 137%

COc1cc2c(cc1OC)CC(=O)N(CCCN(C)C[C@H]1Cc3cc(OC)c(OC)cc31)CC2
inactive: Potency [13]
active: Potency [1] 20.9 µM | Potency [3] 7.43 µM | Potency [4] 0.332 µM | Potency [11] 16.6 µM | Potency [5] 11.8 µM | Potency [17] 16.6 µM | Potency [16] 16.6 µM

CC(C)Oc1cc(Nc2nc(N[C@@H](C)c3ccc(F)cn3)ncc2Cl)[nH]n1
active: Potency [2] 4.69 µM | Potency [14] 5.26 µM | Potency [4] 5.26 µM | Potency [11] 23.5 µM | Potency [5] 26.4 µM | Potency [15] 23.5 µM | Potency [13] 4.18 µM | Potency [17] 26.4 µM | Potency [8] 3.72 µM

CC(C)n1c(C=C[C@H](O)C[C@H](O)CC(=O)O)c(-c2ccc(F)cc2)c2ccccc21
inactive: Potency [10]
active: Potency [2] 20.9 µM | Potency [14] 29.6 µM | Potency [19] 2.96 µM | Potency [4] 13.2 µM | Potency [13] 4.18 µM | Potency [8] 5.26 µM | Potency [16] 4.18 µM

O=C1NC(=O)C(c2cnc3ccccn23)=C1c1cn2c3c(cccc13)CN(C(=O)N1CCOCC1)CC2
inactive: Potency [10] | Potency [6] | Potency [16]
active: Potency [2] 3.72 µM | Potency [9] 0.0235 µM | Potency [5] 3.32 µM | Potency [13] 0.0743 µM | Potency [17] 0.372 µM | Potency [8] 10.5 µM

COc1nc(C)cnc1NS(=O)(=O)c1cccnc1-c1ccc(-c2nnco2)cc1
inactive: Potency [1] | Potency [4] | Potency [10] | Potency [11] | Potency [5] | Potency [12] | Potency [15] | viability [18] 126% | Potency [16]
active: Potency [3] 5.26 µM

CCC(c1ccc(O)cc1)C(CC)c1ccc(O)cc1 (centres undefined)
active: Potency [9] 3.72 µM | Potency [11] 4.69 µM | Potency [17] 3.32 µM | Potency [16] 3.32 µM
inactive: Potency [1] | Potency [19] | Potency [4] | Potency [10] | Potency [15]

CCCCn1c(=O)n(Cc2ccccc2F)c(=O)c2[nH]c(Cc3ccc(NC(C)=O)cc3)nc21
inactive: Potency [1] | Potency [19] | Potency [4] | Potency [5] | Potency [12] | Potency [8]
active: Potency [11] 20.9 µM | Potency [6] 18.7 µM | Potency [7] 5.9 µM | Potency [17] 11.8 µM | Potency [16] 18.7 µM

Cn1cc(-c2ccc3nnc(Sc4ccc5ncccc5c4)n3n2)cn1
active: Potency [1] 5.26 µM | Potency [3] 16.6 µM | Potency [11] 4.18 µM | Potency [5] 23.5 µM | Potency [12] 0.001 µM | Potency [17] 13.2 µM
inactive: Potency [10] | Potency [13] | Potency [8]

Cc1cc2nc3c(=O)[nH]c(=O)nc-3n(CC(O)C(O)C(O)CO)c2cc1C (centres undefined)
active: Potency [6] 0.0833 µM | Potency [8] 18.7 µM | Potency [18] 20.9 µM
inactive: Potency [1] | Potency [19] | Potency [4] | Potency [10] | Potency [11] | Potency [12]

Cc1nc(NC(=O)N2CCC[C@@H]2C(N)=O)sc1-c1csc(C(C)(C)C)n1
active: Potency [2] 2.64 µM | Potency [14] 1.05 µM | Potency [9] 1.18 µM | Potency [3] 0.935 µM | Potency [4] 0.833 µM | Potency [11] 6.62 µM | Potency [5] 5.9 µM | Potency [6] 3.72 µM | Potency [15] 0.833 µM | Potency [13] 3.32 µM | Potency [17] 14.8 µM | Potency [16] 9.35 µM
